Values without a mark were called inactive. Some of the results follow. Active and inactive are the calls of the source.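 Rule for the calls, unless noted: active = average inhibition above a cutoff equal to the mean inhibition of all tested compounds plus one SD (cut at about 70% in these data); inactive = the rest.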
Assays:
[1] = molecular target: Photoreceptor-specific nuclear receptor (Homo sapiens) (UniProt Q9Y5X4); assay: NR2E3 agonist confirmation in cells, cell-based, luminescence, CHO-S two-hybrid (AID 624378); details: CHO-S mammalian two-hybrid NR2E3-NCOR, luciferase luminescence; at 3.98 µM; stronger effect = higher value;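 note: 0% = DMSO in NR2E3 cells and 100% = DMSO in cells lacking NR2E3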
Chain of Photoreceptor-specific nuclear receptor (Homo sapiens) (Q9Y5X4 whole entry, looked up, the tested form may be a part): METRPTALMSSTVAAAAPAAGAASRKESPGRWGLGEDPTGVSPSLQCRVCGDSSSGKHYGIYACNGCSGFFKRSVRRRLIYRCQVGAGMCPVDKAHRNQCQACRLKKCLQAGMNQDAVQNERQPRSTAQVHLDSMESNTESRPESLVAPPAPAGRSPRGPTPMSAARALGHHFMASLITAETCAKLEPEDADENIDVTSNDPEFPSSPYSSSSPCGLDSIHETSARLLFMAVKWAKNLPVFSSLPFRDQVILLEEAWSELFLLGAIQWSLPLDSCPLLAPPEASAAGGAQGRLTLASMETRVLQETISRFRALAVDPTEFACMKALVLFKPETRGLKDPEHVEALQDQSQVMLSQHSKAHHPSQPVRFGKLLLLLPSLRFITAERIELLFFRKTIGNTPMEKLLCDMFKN

[2] = GAL4-VP16 reporter modulators, confirmation, counter-screen for NR2E3 agonist project, cell-based, luminescence, CHO-S, high throughput (AID 624379;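 active = mean inhibition above a cutoff equal to the average over all tested compounds plus one standard deviation, cut at about 70% in these data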;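 note: luciferase from a UAS reporter driven by GAL4-VP16 transactivation; 0% = DMSO with VP16-transfected cells and 100% = DMSO with cells lacking VP16; higher means less reporter light so more repression of VP16 activity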); details: CHO-S GAL4-VP16 luciferase reporter, at 3.98 µM, stronger effect = higher value
[3] = Gal4-VP16 luciferase reporter inhibitors, counter-screen for COUP-TFII antagonist project, cell-based, luminescence, HEK293 (AID 687007; in the data active = inhibition above about 13%); details: at 8.5 µM, stronger effect = higher value
[4] = molecular target: COUP transcription factor 2 (Homo sapiens) (UniProt P24468); assay: NR2F2 transcriptional activity inhibitors, confirmation, cell-based, luciferase reporter, HEK293, triplicate (AID 687008;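 active = mean inhibition over three repeats above a set limit taken from the earlier primary screen, cut at about 38% in these data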;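 note: 100% = cells given the luciferase reporter alone without the COUP-TF2 vector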); details: HEK293 NGFI-A luciferase reporter, luminescence; at 8.5 µM; stronger effect = higher value
Chain of COUP transcription factor 2 (Homo sapiens) (P24468 whole entry, looked up): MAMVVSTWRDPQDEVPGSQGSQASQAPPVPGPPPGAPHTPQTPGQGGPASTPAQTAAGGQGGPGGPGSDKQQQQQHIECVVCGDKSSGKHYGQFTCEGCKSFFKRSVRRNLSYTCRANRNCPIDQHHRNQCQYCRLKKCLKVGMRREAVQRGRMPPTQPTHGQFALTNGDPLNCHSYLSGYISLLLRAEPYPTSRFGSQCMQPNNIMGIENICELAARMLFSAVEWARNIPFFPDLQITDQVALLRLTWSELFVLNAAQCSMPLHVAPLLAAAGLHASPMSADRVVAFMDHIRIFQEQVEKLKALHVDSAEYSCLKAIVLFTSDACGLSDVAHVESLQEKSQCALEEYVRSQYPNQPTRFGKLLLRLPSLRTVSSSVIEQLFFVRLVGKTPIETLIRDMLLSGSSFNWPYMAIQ

[5] = growth loss of phage-infected RecBCD+ E. coli, confirmation, RecBCD inhibitor project, absorbance, E. coli V66, T4 gene 2 phage (AID 651982;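 active = mean inhibition over triplicates exceeding the hit threshold derived in the original primary screen, cut at about 11% in these data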); details: E. coli V66 + T4 2- phage, growth OD; at 11.9 µM; stronger effect = higher value
[6] = E. coli viability inhibition, counter-screen for RecBCD inhibitor project, absorbance, high throughput (AID 651983; in the data active = inhibition above about 20%;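 note: E. coli strain V66 grown with compound alone and no phage infection; 0% = bacteria with DMSO vehicle only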); details: absorbance (OD) growth, at 11.9 µM, stronger effect = higher value
[7] = growth loss of phage-infected AddAB-carrying E. coli, confirmation, counter-screen for RecBCD inhibitor project, absorbance, E. coli V3065, T4 phage (AID 651984;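 active = mean inhibition above the solvent-only control wells' mean plus 3 SD, cut at about 22% in these data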;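 note: higher means less bacterial growth from phage killing when AddAB is blocked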); details: E. coli expressing H. pylori AddAB + T4 phage, OD growth; at 11.9 µM; stronger effect = higher value; gene 2 mutant T4, recBCD-deleted host
[8] = StAR promoter reporter inhibitors, counter-screen for LRH-1 inverse agonist project, cell-based, luminescence, high throughput (AID 651611; in the data active = inhibition above about 28%); details: StAR promoter luciferase reporter counterscreen, at 3.6 µM, stronger effect = higher value
[9] = molecular target: Nuclear receptor subfamily 5 group A member 2 (Homo sapiens) (UniProt O00482); assay: LRH-1 (NR5A2) inverse agonists, retest, confirmation, cell-based, luminescence (AID 651613; in the data active = inhibition above about 42%;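 note: HEK293T cells co-transfected with LRH-1 and StAR promoter luciferase reporter; 0% = vehicle wells and 100% = parental cells lacking receptor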); details: cell-based LRH-1 luciferase reporter, inverse agonism; at 3.6 µM; stronger effect = higher value
Chain of Nuclear receptor subfamily 5 group A member 2 (Homo sapiens) (O00482 whole entry, looked up): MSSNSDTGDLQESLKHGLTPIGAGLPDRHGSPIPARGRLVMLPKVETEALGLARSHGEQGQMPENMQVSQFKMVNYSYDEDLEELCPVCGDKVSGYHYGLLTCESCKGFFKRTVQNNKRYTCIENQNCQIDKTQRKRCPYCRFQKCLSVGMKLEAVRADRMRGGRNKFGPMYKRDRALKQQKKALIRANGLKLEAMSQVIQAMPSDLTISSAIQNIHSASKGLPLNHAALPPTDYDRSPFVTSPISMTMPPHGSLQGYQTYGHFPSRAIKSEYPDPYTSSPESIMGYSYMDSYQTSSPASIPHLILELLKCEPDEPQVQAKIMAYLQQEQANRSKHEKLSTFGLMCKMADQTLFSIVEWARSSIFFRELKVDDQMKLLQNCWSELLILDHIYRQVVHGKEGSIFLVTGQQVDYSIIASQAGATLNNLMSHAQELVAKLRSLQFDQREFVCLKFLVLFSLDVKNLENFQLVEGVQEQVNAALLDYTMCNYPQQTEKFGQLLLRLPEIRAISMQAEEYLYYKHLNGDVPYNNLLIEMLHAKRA

[10] = molecular target: Steroidogenic factor 1 (Homo sapiens) (UniProt Q13285); assay: SF1 (NR5A1) inverse agonists, counter-screen for LRH-1 inverse agonist project, cell-based, luminescence, high throughput (AID 651614; in the data active = inhibition above about 44%;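 note: cells cotransfected with StAR promoter reporter and SF1 expression vector; 0% = vehicle on cells with receptor and 100% = vehicle on cells lacking receptor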); details: cell-based SF1 luciferase reporter, at 3.6 µM, stronger effect = higher value
Chain of Steroidogenic factor 1 (Homo sapiens) (Q13285 whole entry, looked up, the tested form may be a part): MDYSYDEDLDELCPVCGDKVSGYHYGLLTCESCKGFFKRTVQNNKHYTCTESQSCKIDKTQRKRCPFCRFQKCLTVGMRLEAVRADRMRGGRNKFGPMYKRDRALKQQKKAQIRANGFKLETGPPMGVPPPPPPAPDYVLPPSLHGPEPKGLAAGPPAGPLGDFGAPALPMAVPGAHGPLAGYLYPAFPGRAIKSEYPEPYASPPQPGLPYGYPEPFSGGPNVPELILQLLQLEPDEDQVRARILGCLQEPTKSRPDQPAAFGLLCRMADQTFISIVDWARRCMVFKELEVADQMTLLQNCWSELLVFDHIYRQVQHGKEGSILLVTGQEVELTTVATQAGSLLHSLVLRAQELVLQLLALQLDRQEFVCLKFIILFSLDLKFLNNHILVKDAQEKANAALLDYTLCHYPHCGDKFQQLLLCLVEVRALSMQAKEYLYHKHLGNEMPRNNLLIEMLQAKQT

[11] = VP16 transactivation reporter inhibitors, counter-screen for LRH-1 inverse agonist project, cell-based, luminescence, high throughput (AID 651615; in the data active = inhibition above about 33%); details: Gal4-VP16 luciferase reporter cells, at 3.6 µM, stronger effect = higher value
[12] = tested on: DAF-12 nuclear receptor (Heterodera glycines), GAL4-LBD fusion; assay: H. glycines DAF-12 receptor agonists, confirmation, cell-based, luminescence, HEK293, GAL4-LBD fusion (AID 743050;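 active = mean activation over triplicate wells above the hit cutoff derived from the earlier primary screen, cut at about 11% in these data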;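 note: 0% = DMSO low control and 100% = 2 mM sodium butyrate high control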); details: HEK293 GAL4-hgDAF12 luciferase reporter, agonist mode; at 6.8 µM; stronger effect = higher value; percent of butyrate response
[13] = molecular target: Oxysterols receptor LXR-beta (Homo sapiens) (UniProt P55055); assay: LXR agonists, Gal4 luciferase reporter, confirmation, counter-screen for hgDAF-12 agonist project, cell-based, luminescence, HEK293, H. glycines campaign (AID 743051;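 active = mean activation of the triplicate above a set limit carried over from the primary screen, none filed active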); details: 24 h, at 6.8 µM, stronger effect = higher value
Chain of Oxysterols receptor LXR-beta (Homo sapiens) (P55055 whole entry, looked up, the tested form may be a part): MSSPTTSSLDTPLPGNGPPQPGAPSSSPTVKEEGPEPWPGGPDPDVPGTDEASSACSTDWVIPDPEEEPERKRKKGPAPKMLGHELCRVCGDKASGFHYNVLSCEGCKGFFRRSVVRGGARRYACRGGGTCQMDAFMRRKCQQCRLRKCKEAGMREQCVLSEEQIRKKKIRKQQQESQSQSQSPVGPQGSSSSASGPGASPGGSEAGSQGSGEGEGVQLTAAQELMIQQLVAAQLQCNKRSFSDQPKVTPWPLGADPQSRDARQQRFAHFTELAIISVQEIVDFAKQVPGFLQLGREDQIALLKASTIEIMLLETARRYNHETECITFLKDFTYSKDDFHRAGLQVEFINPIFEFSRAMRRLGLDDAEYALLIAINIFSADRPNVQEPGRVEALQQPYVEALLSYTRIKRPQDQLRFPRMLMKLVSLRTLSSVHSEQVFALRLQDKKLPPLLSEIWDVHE

[14] = tested on: transactivating tegument protein VP16 (Human herpesvirus 1); assay: VP16 transactivation reporter inhibitors, counter-screen for SRC2 inhibitor project, cell-based, luminescence, single concentration (AID 652007; in the data active = inhibition above about 36%); details: cell-based VP16 transactivation luciferase reporter, at 8.9 µM, stronger effect = higher value
[15] = molecular target: Nuclear receptor coactivator 2 (Homo sapiens) (UniProt Q15596); assay: SRC2 coactivator transcriptional activity inhibitors, confirmation, cell-based, luminescence, HEK293, triplicate (AID 652008;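 active = mean inhibition above 46.5%, the solvent-only control mean plus 3 SD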;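 note: 0% = DMSO-treated cells and 100% = Gossypol at 36 µM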); details: HEK293 GAL4-SRC2 luciferase reporter, at 8.9 µM, stronger effect = higher value
Chain of Nuclear receptor coactivator 2 (Homo sapiens) (Q15596 whole entry, looked up, the tested form may be a part): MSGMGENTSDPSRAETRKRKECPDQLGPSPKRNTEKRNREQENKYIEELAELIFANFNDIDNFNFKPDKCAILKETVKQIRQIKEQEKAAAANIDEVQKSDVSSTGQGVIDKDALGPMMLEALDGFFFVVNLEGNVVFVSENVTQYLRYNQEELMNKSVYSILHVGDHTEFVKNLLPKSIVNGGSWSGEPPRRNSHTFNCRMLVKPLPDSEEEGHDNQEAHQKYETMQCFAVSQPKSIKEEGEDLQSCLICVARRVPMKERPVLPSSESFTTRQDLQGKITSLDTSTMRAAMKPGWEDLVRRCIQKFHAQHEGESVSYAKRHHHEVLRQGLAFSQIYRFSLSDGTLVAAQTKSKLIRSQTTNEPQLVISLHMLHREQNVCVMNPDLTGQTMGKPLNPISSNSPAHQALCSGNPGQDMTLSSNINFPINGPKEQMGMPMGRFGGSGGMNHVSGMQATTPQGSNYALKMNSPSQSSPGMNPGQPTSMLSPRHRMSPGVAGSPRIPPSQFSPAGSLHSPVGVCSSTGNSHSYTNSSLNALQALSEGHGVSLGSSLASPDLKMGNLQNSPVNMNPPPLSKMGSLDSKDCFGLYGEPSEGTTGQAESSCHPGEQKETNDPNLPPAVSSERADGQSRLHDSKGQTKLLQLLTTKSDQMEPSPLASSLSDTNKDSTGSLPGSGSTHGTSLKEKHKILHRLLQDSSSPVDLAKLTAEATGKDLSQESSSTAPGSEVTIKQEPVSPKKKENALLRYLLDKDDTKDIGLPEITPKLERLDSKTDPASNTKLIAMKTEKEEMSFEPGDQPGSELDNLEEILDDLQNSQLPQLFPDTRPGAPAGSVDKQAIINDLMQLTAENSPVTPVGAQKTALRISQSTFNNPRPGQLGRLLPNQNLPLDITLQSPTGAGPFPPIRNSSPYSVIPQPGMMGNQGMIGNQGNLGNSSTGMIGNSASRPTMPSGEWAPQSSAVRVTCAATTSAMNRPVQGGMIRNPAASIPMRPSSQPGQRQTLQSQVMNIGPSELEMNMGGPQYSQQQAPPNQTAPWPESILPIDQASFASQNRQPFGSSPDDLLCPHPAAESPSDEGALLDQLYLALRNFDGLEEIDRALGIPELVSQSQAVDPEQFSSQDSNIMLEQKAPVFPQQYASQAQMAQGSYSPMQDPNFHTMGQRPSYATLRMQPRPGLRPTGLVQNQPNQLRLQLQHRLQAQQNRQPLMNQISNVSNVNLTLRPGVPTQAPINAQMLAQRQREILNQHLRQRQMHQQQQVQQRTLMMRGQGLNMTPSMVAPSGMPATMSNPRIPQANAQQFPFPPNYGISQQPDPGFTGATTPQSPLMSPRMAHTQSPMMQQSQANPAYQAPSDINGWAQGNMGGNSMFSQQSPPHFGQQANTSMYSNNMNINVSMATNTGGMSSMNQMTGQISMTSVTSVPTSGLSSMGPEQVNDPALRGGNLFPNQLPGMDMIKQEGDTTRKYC

## CCN(CC)S(=O)(=O)c1ccc(N(C)Cc2ccc(C(F)(F)F)cc2)nc1
[1]
  inhibition: 34.6%
[2]
  inhibition: 41.8%
[3]
  inhibition: -6.6%
[4]
  inhibition: 22.6%

## CCCNc1ncnc2sc(C)c(C)c12
[1]
  inhibition: 27.8%
[2]
  inhibition: 29.6%

## COc1cccc(CNc2nc(NCc3ccccc3OC)nc3ccsc23)c1
[1]
  inhibition: 82% (active)
[2]
  inhibition: 61.6%
[3]
  inhibition: 2.96%
[4]
  inhibition: 18.9%

## Oc1ccc(Br)cc1/C=N/Nc1ccccn1
[1]
  inhibition: 99.3% (active)
[2]
  inhibition: 61%

## OC[C@@H]1CN(Cc2ccc(-c3ccccc3)cc2)C[C@H](n2cnc3c(NC4CCCC4)ncnc32)O1
[1]
  inhibition: 94.9% (active)
[2]
  inhibition: 78.4% (active)
[3]
  inhibition: 4.62%
[4]
  inhibition: 63.3% (active)

## O=C(/C=C/c1ccc([N+](=O)[O-])o1)NNC(=O)c1ccc(F)cc1
[1]
  inhibition: 83.5% (active)
[2]
  inhibition: 18.6%
[5]
  inhibition: 27.6% (active)
[6]
  inhibition: 44.5% (active)
[7]
  inhibition: 104% (active)

## COc1ccc(CNc2ncnc3ccccc23)cc1
[1]
  inhibition: 82.4% (active)
[2]
  inhibition: 75.7% (active)
[8]
  inhibition: 11.2%
[9]
  inhibition: 63.6% (active)
[10]
  inhibition: 55.6% (active)
[11]
  inhibition: 62.8% (active)
[3]
  inhibition: 0.55%
[4]
  inhibition: 47.6% (active)

## Cc1[nH]n(-c2cccc(Cl)c2)c(=O)c1-c1ccc(Cl)cc1
[1]
  inhibition: 97.8% (active)
[2]
  inhibition: 71.3% (active)

## COc1cc(CC(=O)Nc2nc(-c3ccc(F)c(F)c3)cs2)cc(OC)c1OC
[1]
  inhibition: 94.2% (active)
[2]
  inhibition: 86.9% (active)
[3]
  inhibition: -0.07%
[4]
  inhibition: 44.8% (active)

## COC(=O)c1sccc1NC(=O)CSc1ccccc1NS(=O)(=O)c1cc(Cl)ccc1Cl
[1]
  inhibition: 84% (active)
[2]
  inhibition: 74.7% (active)

## c1ccc(C2c3[nH]c4ccccc4c3CCN2Cc2cccn2-c2cccnc2)nc1 (stereo not drawn)
[1]
  inhibition: -1.67%
[2]
  inhibition: -5.76%

## O=C(CCC(=O)N1CCN(S(=O)(=O)c2ccc(Cl)cc2)CC1)NCc1cccc(C(F)(F)F)c1
[1]
  inhibition: 93.6% (active)
[2]
  inhibition: 81.6% (active)
[3]
  inhibition: 7.21%
[4]
  inhibition: 53.4% (active)

## CCCC1CCC(=NNC(=S)NCCc2ccccc2)CC1 (stereo not drawn)
[1]
  inhibition: 3.69%
[2]
  inhibition: -1.56%

## CN(Cc1cn(Cc2ccc(C(F)(F)F)cc2)nn1)C1CN(Cc2cn(Cc3ccc(C(F)(F)F)cc3)nn2)S(=O)(=O)C1 (stereo not drawn)
[1]
  inhibition: 86.8% (active)
[2]
  inhibition: 63.3%

## CN(C(=O)CN1CCN(c2cc(-c3ccc(OCc4ccccc4)cc3)ncn2)CC1)c1ccccc1
[1]
  inhibition: 51.3%
[2]
  inhibition: 52.7%
[8]
  inhibition: 14.7%
[9]
  inhibition: 46.5% (active)
[10]
  inhibition: 46.4% (active)
[11]
  inhibition: 25.7%
[3]
  inhibition: 1.06%
[4]
  inhibition: 31.7%

## Cc1ccnc(NC(=O)C2CCN(S(=O)(=O)c3c(C)c(C)cc(C)c3C)CC2)c1
[1]
  inhibition: 83.3% (active)
[2]
  inhibition: 21.8%
[8]
  inhibition: 6.87%
[9]
  inhibition: 36.1%
[10]
  inhibition: 13.2%
[11]
  inhibition: 21.5%
[12]
  activation: 7.81%
[13]
  activation: 0.16%

## CSc1nsc(SC)c1NC(=O)OC1CCCCC1
[1]
  inhibition: -5.88%
[2]
  inhibition: -17.6%

## COc1ccc(-n2c(C)cc(C(=O)CSc3nnc(-c4cccs4)o3)c2C)cc1
[1]
  inhibition: 61.9%
[2]
  inhibition: 66.9%
[14]
  inhibition: 20%
[15]
  inhibition: 33.9%
[3]
  inhibition: 0.72%
[4]
  inhibition: 34.1%

## Cc1ccc(CS(=O)(=O)c2ncc(Cl)c(C(=O)Nc3nnc(C)s3)n2)cc1
[1]
  inhibition: 30.6%
[2]
  inhibition: -7.39%
[14]
  inhibition: 27.1%
[15]
  inhibition: 55% (active)

## COc1ccccc1CNc1nc(Nc2ccccc2Cl)c2sccc2n1
[1]
  inhibition: 93.1% (active)
[2]
  inhibition: 86.4% (active)
[3]
  inhibition: -3.83%
[4]
  inhibition: 29.8%

## Cc1cc(C)c2c(N)c3cccc(C)c3nc2n1
[8]
  inhibition: 30.8% (active)
[9]
  inhibition: 105% (active)
[10]
  inhibition: 45.8% (active)
[11]
  inhibition: 89% (active)

## O=C(COC(=O)c1cccc(O)c1)Nc1ccc(N2CCOCC2)cc1
[8]
  inhibition: 13.6%
[9]
  inhibition: 54.3% (active)
[10]
  inhibition: 54.6% (active)
[11]
  inhibition: -6.64%

## CNC(=O)c1cccc(NC(=O)c2cc(-c3ccccc3)nc3c2cnn3C(C)C)c1
[8]
  inhibition: 29.4% (active)
[9]
  inhibition: 51.7% (active)
[10]
  inhibition: 49.4% (active)
[11]
  inhibition: -19.8%

## CC1=C(n2nnc([N+](=O)[O-])n2)C(c2cccnc2)C(C#N)=C(N)O1 (stereo not drawn)
[8]
  inhibition: 6.01%
[9]
  inhibition: 17.6%
[10]
  inhibition: 21.5%
[11]
  inhibition: -0.44%

## CN(CCc1ccccc1)C(=O)c1ccc(NC(=O)Cc2ccc(NC(=O)C3CCCN(C(=O)CCc4ccccc4)C3)cc2)cc1 (stereo not drawn)
[8]
  inhibition: 30.9% (active)
[9]
  inhibition: 62.4% (active)
[10]
  inhibition: 64.5% (active)
[11]
  inhibition: 59.8% (active)

## CO/N=C/C(=N\Nc1cc(OC)cc(OC)c1)C(=O)c1ccccc1
[8]
  inhibition: 13.2%
[9]
  inhibition: 63.4% (active)
[10]
  inhibition: 58.3% (active)
[11]
  inhibition: 0.16%

Source: PubChem BioAssay
